Data taken from ChEMBL document CHEMBL1201862, “PubChem BioAssay data set” (2004).
The campaign covered roughly 270,000 compounds. About 5,800 (2.1%) were called active. About 16% were inconclusive and are not listed. The calls are words filed in the database; no cut-off is given here. Only a selection was taken, and actives are over-represented in it overall.

These compounds were tested against Microtubule-associated protein tau (Homo sapiens) (UniProt P10636) (assay: qHTS for Inhibitors of Tau Fibril Formation, Thioflavin T Binding. [Related pubchem assays: 596 ]).
Microtubule-associated protein tau (Homo sapiens), sequence (P10636 whole entry): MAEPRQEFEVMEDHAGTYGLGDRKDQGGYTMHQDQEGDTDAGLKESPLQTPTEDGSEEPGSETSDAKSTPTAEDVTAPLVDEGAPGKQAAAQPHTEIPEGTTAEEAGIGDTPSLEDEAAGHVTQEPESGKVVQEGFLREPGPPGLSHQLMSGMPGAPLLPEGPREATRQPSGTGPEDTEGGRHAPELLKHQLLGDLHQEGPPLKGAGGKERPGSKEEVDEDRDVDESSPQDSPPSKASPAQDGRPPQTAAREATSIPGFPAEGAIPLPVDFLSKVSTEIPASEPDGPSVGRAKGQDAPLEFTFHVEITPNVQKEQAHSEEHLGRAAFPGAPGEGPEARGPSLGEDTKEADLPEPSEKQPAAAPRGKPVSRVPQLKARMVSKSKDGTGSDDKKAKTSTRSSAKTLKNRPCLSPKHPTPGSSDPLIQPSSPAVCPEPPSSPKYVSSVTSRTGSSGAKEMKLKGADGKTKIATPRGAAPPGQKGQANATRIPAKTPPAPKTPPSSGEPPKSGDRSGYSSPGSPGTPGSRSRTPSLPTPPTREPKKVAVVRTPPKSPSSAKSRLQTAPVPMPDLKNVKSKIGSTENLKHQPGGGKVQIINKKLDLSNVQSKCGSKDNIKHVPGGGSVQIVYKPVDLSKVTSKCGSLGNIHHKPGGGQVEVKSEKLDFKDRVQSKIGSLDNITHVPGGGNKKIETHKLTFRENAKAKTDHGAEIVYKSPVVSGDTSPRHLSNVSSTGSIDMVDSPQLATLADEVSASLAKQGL
With `O=C(O)c1cc(/N=N/c2ccc(S(=O)(=O)Nc3ccccn3)cc2)ccc1O` the Potency was 12.6 µM (active).
